Measured values reported in PubChem BioAssay (NCI).
Compounds without any hit were thinned out: in the full panel of roughly 83,000, 20% have a hit.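 Interpretation: 100, growth as untreated; towards 0, rising growth inhibition; 0, no net growth; 0 to -100, cell death. Compounds scoring below 10 were considered active.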 Activity calls are given as the source filed them.

Columns and labels:
Assay in all cases: NCI-60 one-dose screen, 48 h (100 = growth as untreated, 0 = no growth, -100 = all killed)
Details in all cases: 10 µM unless noted
[1] = test system: NCI-H23 lung
[2] = test system: NCI-H226 lung
[3] = test system: NCI-H322M lung
[4] = test system: HOP-62 NSCLC
[5] = test system: NCI-H460 lung
[6] = test system: HOP-92 NSCLC
[7] = test system: NCI-H522 lung
[8] = test system: A549/ATCC NSCLC
[9] = test system: 786-0 renal
[10] = test system: COLO 205 colon
[11] = test system: DU-145 prostate
[12] = test system: K-562 leukemia
[13] = test system: MALME-3M melanoma
[14] = test system: MDA-MB-231 breast
[15] = test system: RXF 393 renal
[16] = test system: SF-268 CNS
[17] = test system: SF-295 CNS
[18] = test system: SF-539 CNS
[19] = test system: UACC-257 melanoma
[20] = test system: M14 melanoma

Measured: growth

COC1CC2c3ccccc3C1C(C)=[N+]2C (stereo not given)
inactive: [1] 89.3% | [2] 90.8% | [3] 99.5% | [4] 110% | [5] 106% | [6] 98.7% | [7] 79.8% | [8] 96% | [9] 98.9% | [10] 120% | [11] 110% | [12] 110% | [13] 88.7% | [14] 99.5% | [15] 98% | [16] 107% | [17] 94.2% | [18] 102% | [19] 95.6% | [20] 103%

COC(=O)[C@@H](C)C[C@H](Cc1ccccc1)NC(=O)c1nc([C@@H](C[C@H](C(C)C)N(C)C(=O)[C@@H](NC(=O)[C@H]2CCCCN2C)C(C)C)OC(C)=O)sc1C
inactive: [1] 35% | [2] 61.4% | [3] 36.3% | [4] 32.1% | [8] 10.6% | [13] 54% | [15] 44.4% | [16] 17.6% | [17] 15.4% | [19] 59.9%
active: [5] 4.31% | [6] 3.74% | [7] -12.8% | [9] 4.94% | [10] -36.5% | [11] 5.34% | [12] 8.3% | [14] -11.6% | [18] -16.5% | [20] -43.4%

CN1C(=O)C(=Cc2cn(CCCCCCn3c4ccccc4c(=O)c4ccccc43)c3ccccc23)C(=O)N(C)C1=O
inactive: [1] 79.9% | [3] 99.4% | [4] 89.1% | [5] 85.1% | [6] 97.5% | [7] 94.9% | [8] 103% | [9] 97.4% | [10] 102% | [11] 105% | [12] 88.3% | [13] 103% | [14] 103% | [15] 115% | [16] 94.6% | [17] 95% | [18] 86% | [19] 104% | [20] 94%
active: [2] -20.8%

Clc1cc(N2CC2)nc(N2CC2)n1
inactive: [1] 56% | [2] 81.4% | [3] 103% | [4] 63.9% | [5] 23.6% | [6] 68.4% | [7] 67.2% | [8] 62.3% | [9] 76.1% | [10] 81.3% | [11] 52.5% | [12] 69% | [13] 89.7% | [14] 88.1% | [15] 78% | [16] 59.3% | [17] 40.7% | [18] 43.8% | [19] 76.7% | [20] 57.4%

O=C(N/N=C\c1ccc(N(CCCl)CCCl)cc1Cl)c1cccnc1
inactive: [1] 70.5% | [3] 133% | [4] 72.2% | [6] 74.3% | [7] 116% | [8] 60.4% | [9] 66.9% | [10] 83% | [11] 94.4% | [12] 82% | [13] 116% | [14] 85% | [15] 82.8% | [16] 99.1% | [17] 59.6% | [18] 95.3% | [20] 98%
active: [2] -48.5% | [5] 7.56% | [19] -10.9%

O=C1C2C(C(=O)[N]1[Hg][c]1cccs1)C1(Cl)C(Cl)=C(Cl)C2(Cl)C1(Cl)Cl (stereo not given)
inactive: [2] 97.1% | [3] 78.3% | [4] 10.5% | [5] 52.7% | [8] 80.4% | [11] 53.8% | [16] 32.3% | [17] 58.3% | [18] 12.6%
active: [1] -1.96% | [6] -51.4% | [7] -89.8% | [9] -90.2% | [10] -71.4% | [12] -2.45% | [13] -63.7% | [14] -56.2% | [15] -83.5% | [19] -50.8% | [20] -57.9%

CC12CC=CCC1CCC1C2CCC2(C)C(c3ccc(=O)oc3)CCC12O (stereo not given)
active: [1] -44.2% | [2] -90.6% | [3] -19.9% | [4] -65.2% | [5] -70.4% | [6] 1.77% | [7] -19.9% | [8] -37.7% | [9] -42.4% | [10] -43.6% | [11] -98% | [12] 3.02% | [13] -51.8% | [14] -4.41% | [15] -46.5% | [16] -62.2% | [17] -36.7% | [18] -93.7% | [19] -52.8% | [20] -28%
